Data published in PubChem BioAssay (EPA / NIEHS).
Activity calls are given as the source filed them. How the source made its calls: active means hit-call score of the fitted dose curve at least 0.9, where 1 is the maximum; inactive means score below 0.9.

Tests used:
[1] = target: Transcription factor E2F1 (Homo sapiens) (UniProt Q01094); assay: ATG_E2F_CIS: Attagene CIS-FACTORIAL HepG2 Assay for human E2F Transcription Factor 1 (AID 2282935); conditions: HepG2 Attagene cis-reporter, E2F reporter RNA transcripts; actives raise or lower the signal
Chain of Transcription factor E2F1 (Homo sapiens) (Q01094 whole entry, looked up): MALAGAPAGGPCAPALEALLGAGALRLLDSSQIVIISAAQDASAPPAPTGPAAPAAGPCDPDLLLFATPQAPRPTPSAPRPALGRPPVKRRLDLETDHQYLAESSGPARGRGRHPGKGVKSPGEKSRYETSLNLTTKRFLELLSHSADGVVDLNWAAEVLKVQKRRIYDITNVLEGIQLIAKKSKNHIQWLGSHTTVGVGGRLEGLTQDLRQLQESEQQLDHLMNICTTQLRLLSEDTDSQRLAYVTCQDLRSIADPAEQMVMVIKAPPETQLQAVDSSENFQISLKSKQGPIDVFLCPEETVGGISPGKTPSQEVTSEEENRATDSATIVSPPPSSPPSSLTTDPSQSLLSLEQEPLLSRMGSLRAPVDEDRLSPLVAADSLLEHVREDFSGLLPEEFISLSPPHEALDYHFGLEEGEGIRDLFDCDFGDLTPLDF
Summary of the method: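 Liver-derived HepG2 cells expressing transfected promoter-driven reporter units received test chemical for 24 hours. Signal gains or losses were fitted bidirectionally against DMSO.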

[2] = ATG_E_Box_CIS: Attagene CIS-FACTORIAL HepG2 Assay for human Enhancer Box (E-box) (AID 2282936); conditions: HepG2 E-box cis-reporter transcription, actives raise or lower the signal
Summary of the method: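 In this cell-based setup, HepG2 cells bearing transfected promoter-driven reporter units were exposed to chemicals for 24 h; reporter transcripts were amplified, 6-FAM-labelled, cut with HpaI and sized by capillary electrophoresis.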

[3] = ATG_M_61_CIS: Attagene CIS-FACTORIAL HepG2 Assay for M61 Transcription Factor (Internal Marker) (AID 2282937); conditions: HepG2 Attagene CIS-FACTORIAL M61 internal marker reporter; actives raise or lower the signal
Summary of the method: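 This endpoint serves as an internal background control within a multiplexed HepG2 cis-reporter panel. Cells are exposed for 24 h; reporter mRNA is amplified, fluorescently labelled and sized by capillary electrophoresis, with DMSO as negative control.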

[4] = ATG_EGR_CIS: Attagene CIS-FACTORIAL HepG2 Assay for human Early Growth Response 1 (EGR1) (AID 2282938); conditions: HepG2 Attagene CIS-FACTORIAL EGR reporter mRNA; actives raise or lower the signal
Summary of the method: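 HepG2, transient MRTU transfection (cis promoters), 24 h compound. RNA → RT (oligo-dT) → PCR → 6-FAM labelling → HpaI cut → CE fluorescence. Bidirectional fit, DMSO baseline.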

[5] = ATG_ERE_CIS: Attagene CIS-FACTORIAL HepG2 Assay for Estrogen Response Element (ERE) (AID 2282940); conditions: HepG2 ERE cis-reporter, Attagene RNA transcript; actives raise or lower the signal
Summary of the method: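 After a 24 h chemical treatment, RNA from reporter-transfected HepG2 cells is reverse-transcribed, PCR-amplified and fluorescently labelled. Fragments separated by capillary electrophoresis give reporter signal; DMSO serves as negative control.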

[6] = ATG_Ets_CIS: Attagene CIS-FACTORIAL HepG2 Assay for human Erythroblast Transformation Specific (ETS) (AID 2282941); conditions: HepG2 ETS cis-reporter transcription, actives raise or lower the signal
Summary of the method: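 Cis-regulated reporter mRNA induction in HepG2 (transient transfection), 24 h exposure, RT-PCR plus capillary electrophoresis detection; DMSO serves as negative control and baseline.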

[7] = target: Hepatocyte nuclear factor 3-beta (Homo sapiens) (UniProt Q9Y261); assay: ATG_FoxA2_CIS: Attagene CIS-FACTORIAL HepG2 Assay for human Forkhead box A2 (FOXA2) (AID 2282942); conditions: HepG2 cis-reporter transcription factor activity, 24 h; actives raise or lower the signal
Chain of Hepatocyte nuclear factor 3-beta (Homo sapiens) (Q9Y261 whole entry, looked up): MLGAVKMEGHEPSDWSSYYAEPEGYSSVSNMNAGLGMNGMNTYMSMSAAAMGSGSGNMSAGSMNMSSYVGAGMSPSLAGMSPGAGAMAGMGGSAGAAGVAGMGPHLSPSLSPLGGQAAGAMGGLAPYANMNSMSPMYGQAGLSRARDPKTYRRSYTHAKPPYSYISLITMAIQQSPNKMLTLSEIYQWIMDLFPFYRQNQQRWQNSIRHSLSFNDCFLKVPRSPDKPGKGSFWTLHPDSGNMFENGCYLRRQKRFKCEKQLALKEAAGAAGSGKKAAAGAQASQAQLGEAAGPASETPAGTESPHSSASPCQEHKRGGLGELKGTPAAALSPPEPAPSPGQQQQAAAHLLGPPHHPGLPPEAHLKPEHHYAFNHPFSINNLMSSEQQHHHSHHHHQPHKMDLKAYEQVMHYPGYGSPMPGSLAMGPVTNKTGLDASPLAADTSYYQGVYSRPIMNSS
Summary of the method: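 Cells: HepG2, transient multiplex reporter transfection. Exposure 24 h. Detection: reporter-specific RT-PCR, fluorescent labelling, restriction digest, capillary electrophoresis. Analysis: bidirectional curve fit, DMSO as negative control.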

[8] = ATG_FoxO_CIS: Attagene CIS-FACTORIAL HepG2 Assay for human Forkhead box O (FoxO) (AID 2282943); conditions: HepG2 Attagene cis-reporter, FoxO element, mRNA; actives raise or lower the signal
Summary of the method: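 Read-out: fluorescence of 6-FAM-labelled reporter cDNA fragments resolved by capillary electrophoresis. Transiently transfected HepG2 cells were dosed for 24 h; activity fitted in both directions relative to DMSO controls.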

[9] = ATG_GATA_CIS: Attagene CIS-FACTORIAL HepG2 Assay for human GATA Binding Protein (AID 2282944); conditions: HepG2 GATA cis-element reporter, Attagene multiplex mRNA; actives raise or lower the signal
Summary of the method: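 Cells: HepG2, transiently transfected with cis-regulated reporter transcription units. Exposure: 24 h. Detection: RT-PCR plus capillary electrophoresis of FAM-labeled fragments. Analysis: bidirectional, DMSO as baseline.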

[10] = ATG_GLI_CIS: Attagene CIS-FACTORIAL HepG2 Assay for human Zinc Finger Protein GLI1 (AID 2282945); conditions: HepG2, Attagene cis-factorial reporter mRNA, GLI element; actives raise or lower the signal
Summary of the method: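 Transiently transfected HepG2 cells report endogenous transcription factor activity via cis-element-driven reporter units. After 24 h compound exposure, reporter mRNA was measured by RT-PCR with capillary electrophoresis; bidirectional fitting against DMSO baseline.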

[11] = ATG_GRE_CIS: Attagene CIS-FACTORIAL HepG2 Assay for human Glucocorticoid Response Elements (GRE) (AID 2282947); conditions: HepG2 GRE cis-reporter, Attagene multiplex mRNA; actives raise or lower the signal
Summary of the method: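 Fluorescence intensity of reporter-specific cDNA fragments, separated by capillary electrophoresis, provides the signal. Constructs carry cis-regulating promoters in transiently transfected HepG2 liver cells; 24 h incubation; fitting is bidirectional against DMSO.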

[12] = ATG_ISRE_CIS: Attagene CIS-FACTORIAL HepG2 Assay for human Interferon Regulatory Factor 1 (IRF1) binding to an Interferon-Stimulated Response Element (ISRE) (AID 2282948); conditions: HepG2 ISRE cis-reporter (Attagene), mRNA transcription readout; actives raise or lower the signal
Summary of the method: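 Multiplexed mRNA reporter readout in human liver HepG2 cells: cis-element-driven reporters transfected, compound added for 24 h, transcripts amplified, fluorescently labelled and sized by capillary electrophoresis; curve fitting bidirectional against DMSO.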

[13] = ATG_M_32_CIS: Attagene CIS-FACTORIAL HepG2 Assay for M32 Transcription Factor (Internal Marker) (AID 2282949); conditions: HepG2 Attagene cis-factorial M32 reporter, mRNA; actives raise or lower the signal;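 further: background control marker of the multiplexed CIS panel rather than a real target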
Summary of the method: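 HepG2 human liver cells transiently transfected with cis-promoter-driven multiple reporter transcription units, dosed 24 h. Reporter mRNA quantified by RT-PCR, FAM-labelled primer extension, HpaI digest and capillary electrophoresis; bidirectional fit versus DMSO baseline.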

[14] = ATG_M_06_CIS: Attagene CIS-FACTORIAL HepG2 Assay for M06 Transcription Factor (Internal Marker) (AID 2282950); conditions: HepG2 Attagene CIS-FACTORIAL M06 internal marker reporter; actives raise or lower the signal
Summary of the method: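 Measured 24 h post-dosing in transiently transfected HepG2 cells, this internal-marker endpoint reports reporter mRNA via RT-PCR with fluorescent primer extension and capillary electrophoresis. DMSO served as negative control and baseline for bidirectional fitting.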

[15] = target: Hypoxia-inducible factor 1-alpha (Homo sapiens) (UniProt Q16665); assay: ATG_HIF1a_CIS: Attagene CIS-FACTORIAL HepG2 Assay for human Hypoxia Inducible Factor 1 (HIF1A) (AID 2282951); conditions: HepG2 Attagene cis-factorial HIF1a reporter transcription; actives raise or lower the signal
Chain of Hypoxia-inducible factor 1-alpha (Homo sapiens) (Q16665 whole entry, looked up): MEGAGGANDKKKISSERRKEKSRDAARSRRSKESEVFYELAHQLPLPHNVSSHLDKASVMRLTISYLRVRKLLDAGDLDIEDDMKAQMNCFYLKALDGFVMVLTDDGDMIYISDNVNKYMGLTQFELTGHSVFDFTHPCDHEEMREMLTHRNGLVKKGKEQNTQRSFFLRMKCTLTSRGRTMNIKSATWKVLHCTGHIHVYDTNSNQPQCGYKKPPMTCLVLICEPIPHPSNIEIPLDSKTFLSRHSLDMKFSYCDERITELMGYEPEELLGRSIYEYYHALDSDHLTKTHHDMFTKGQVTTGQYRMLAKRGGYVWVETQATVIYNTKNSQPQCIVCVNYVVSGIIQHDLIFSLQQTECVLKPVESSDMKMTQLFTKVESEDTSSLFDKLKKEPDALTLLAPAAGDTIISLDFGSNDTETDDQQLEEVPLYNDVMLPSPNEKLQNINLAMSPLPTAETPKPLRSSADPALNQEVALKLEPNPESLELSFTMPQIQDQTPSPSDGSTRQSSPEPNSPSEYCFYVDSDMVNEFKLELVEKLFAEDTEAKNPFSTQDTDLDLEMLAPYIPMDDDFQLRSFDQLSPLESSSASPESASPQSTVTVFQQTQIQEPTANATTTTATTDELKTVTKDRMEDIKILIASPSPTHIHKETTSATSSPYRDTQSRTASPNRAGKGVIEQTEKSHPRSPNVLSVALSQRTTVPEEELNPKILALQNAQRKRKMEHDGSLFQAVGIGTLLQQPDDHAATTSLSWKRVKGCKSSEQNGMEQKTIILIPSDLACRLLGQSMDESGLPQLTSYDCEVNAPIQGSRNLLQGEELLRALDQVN
Summary of the method: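 HepG2, transient cis-reporter library, 24 h dosing. RNA → RT (oligo dT) → PCR → 6-FAM primer extension → HpaI → CE. Bidirectional curve fit vs DMSO.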

[16] = target: Hepatocyte nuclear factor 6 (Homo sapiens) (UniProt Q9UBC0); assay: ATG_HNF6_CIS: Attagene CIS-FACTORIAL HepG2 Assay for human Hepatocyte Nuclear Factor 6 (HNF6) (AID 2282952); conditions: HepG2 Attagene cis-factorial HNF6 reporter transcription; actives raise or lower the signal
Chain of Hepatocyte nuclear factor 6 (Homo sapiens) (Q9UBC0 whole entry, looked up): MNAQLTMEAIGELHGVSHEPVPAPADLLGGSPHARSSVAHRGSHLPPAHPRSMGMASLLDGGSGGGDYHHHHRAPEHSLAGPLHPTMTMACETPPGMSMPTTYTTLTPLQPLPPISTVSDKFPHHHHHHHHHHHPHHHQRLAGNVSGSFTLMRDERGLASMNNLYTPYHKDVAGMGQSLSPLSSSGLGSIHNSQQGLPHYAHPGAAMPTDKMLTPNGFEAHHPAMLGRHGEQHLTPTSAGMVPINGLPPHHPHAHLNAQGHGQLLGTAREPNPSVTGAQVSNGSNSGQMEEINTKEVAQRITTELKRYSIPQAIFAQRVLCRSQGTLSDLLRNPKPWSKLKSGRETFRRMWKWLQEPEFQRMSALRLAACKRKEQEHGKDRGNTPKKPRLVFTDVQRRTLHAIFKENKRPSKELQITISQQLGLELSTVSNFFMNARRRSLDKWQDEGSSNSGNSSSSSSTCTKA
Summary of the method: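 Endogenous factor activity read in transiently transfected HepG2 via promoter-regulated reporter transcripts. RNA harvested 24 h post-dosing, reverse-transcribed, PCR-amplified, FAM-labelled, HpaI-digested and resolved by capillary electrophoresis; fitted in both directions against DMSO.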

[17] = ATG_MRE_CIS: Attagene CIS-FACTORIAL HepG2 Assay for human Metal Responsive Element (MRE) (AID 2282954); conditions: HepG2 MRE cis-reporter transcription, Attagene multiplex; actives raise or lower the signal
Summary of the method: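 Measured here is mRNA induction from an MRE cis-element reporter in HepG2 after 24 h, quantified by fluorescence of labelled RT-PCR products on capillary electrophoresis; gain- and loss-of-signal fits use DMSO as baseline.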

[18] = target: Bile acid receptor (Homo sapiens) (UniProt Q96RI1); assay: ATG_IR1_CIS: Attagene CIS-FACTORIAL HepG2 Assay for human Nuclear Receptor Subfamily 1 Group H Member 4 (NR1H4), IR1 submotif (AID 2282946); conditions: IR1 reporter transcription, actives raise or lower the signal
Chain of Bile acid receptor (Homo sapiens) (Q96RI1 whole entry, looked up): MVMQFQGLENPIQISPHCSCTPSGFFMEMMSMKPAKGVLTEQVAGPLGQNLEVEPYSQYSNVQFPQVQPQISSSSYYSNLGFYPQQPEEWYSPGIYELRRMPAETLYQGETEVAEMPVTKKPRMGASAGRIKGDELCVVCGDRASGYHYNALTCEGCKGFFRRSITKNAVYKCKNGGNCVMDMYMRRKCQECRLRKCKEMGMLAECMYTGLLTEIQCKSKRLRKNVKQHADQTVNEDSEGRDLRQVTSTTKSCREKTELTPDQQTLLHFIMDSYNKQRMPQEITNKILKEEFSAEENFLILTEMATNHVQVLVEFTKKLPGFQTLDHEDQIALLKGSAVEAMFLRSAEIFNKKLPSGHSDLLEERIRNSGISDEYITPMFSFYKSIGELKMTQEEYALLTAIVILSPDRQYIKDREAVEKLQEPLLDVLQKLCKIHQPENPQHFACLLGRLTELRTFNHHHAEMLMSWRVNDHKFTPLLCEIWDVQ
Summary of the method: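 Fluorescence of capillary-separated, HpaI-digested RT-PCR reporter products gave IR1-element mRNA induction in HepG2 cells 24 h after dosing. Endogenous transcription factors drove the cis-regulated reporters; activity was fitted bidirectionally against DMSO.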

[19] = target: Heat shock factor protein 1 (Homo sapiens) (UniProt Q00613); assay: ATG_HSE_CIS: Attagene CIS-FACTORIAL HepG2 Assay for human Heat Shock Transcription Factor 1 (HSE) (AID 2282953); conditions: HepG2 HSE cis-reporter, Attagene RNA transcription; actives raise or lower the signal
Chain of Heat shock factor protein 1 (Homo sapiens) (Q00613 whole entry, looked up): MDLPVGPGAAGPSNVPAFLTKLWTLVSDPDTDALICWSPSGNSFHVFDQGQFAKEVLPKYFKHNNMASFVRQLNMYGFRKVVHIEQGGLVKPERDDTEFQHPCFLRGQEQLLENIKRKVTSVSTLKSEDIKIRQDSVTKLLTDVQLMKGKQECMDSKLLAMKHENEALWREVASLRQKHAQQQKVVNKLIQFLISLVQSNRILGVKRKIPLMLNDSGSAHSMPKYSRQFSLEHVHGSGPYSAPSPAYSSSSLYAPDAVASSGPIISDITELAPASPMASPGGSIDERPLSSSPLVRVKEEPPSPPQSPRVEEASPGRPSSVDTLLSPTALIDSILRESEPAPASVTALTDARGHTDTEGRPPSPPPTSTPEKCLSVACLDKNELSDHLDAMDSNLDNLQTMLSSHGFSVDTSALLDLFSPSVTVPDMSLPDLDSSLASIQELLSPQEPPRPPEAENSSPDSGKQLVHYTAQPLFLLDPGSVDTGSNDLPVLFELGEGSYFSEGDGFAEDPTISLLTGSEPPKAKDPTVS
Summary of the method: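 Reporter mRNA induction in HepG2 is measured 24 h after dosing, using transiently transfected multiplexed cis-regulated reporter units. Signal comes from capillary electrophoresis of labelled RT-PCR products, with DMSO as negative control.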

Measured: AC50

CCOS(=O)(=O)OCC
not listed: [18] | [19]
inactive: all other assays above

FC(F)(F)C(F)(C(F)(F)F)C(F)(F)C(F)(F)CC1CO1 (configuration not stated)
not listed: [19]
inactive: all other assays above

O=P(Oc1ccccc1)(Oc1ccccc1)Oc1ccccc1
active: [4] 33.4 µM | [5] 9.81 µM | [10] 53.3 µM | [18] 26.6 µM | [12] 33.4 µM | [19] 53.4 µM | [17] 33.4 µM
inactive: all other assays above

Cc1cc(C)c(C(=O)P(=O)(c2ccccc2)c2ccccc2)c(C)c1
inactive: [1] | [6] | [7] | [8] | [12] | [15]
active: [2] 54.9 µM | [3] 60.7 µM | [4] 41.3 µM | [5] 8.69 µM | [9] 54.9 µM | [10] 60 µM | [18] 12.8 µM | [11] 57.7 µM | [13] 53.1 µM | [14] 60.7 µM | [16] 50.7 µM | [17] 17.9 µM

Clc1ccc(Oc2ccccc2)cc1
active: [5] 88.4 µM
not listed: [19]
inactive: all other assays above

CC(O)C(F)(F)C(F)(F)F (configuration not stated)
inactive: all assays above

CC(C)(C)OOC(C)(C)C
not listed: [19]
inactive: all other assays above
